According to PubChem BioAssay (EPA / NIEHS):
Results filed as inconclusive are left out. The source made the active and inactive calls. How the source made its calls, unless noted: active means hit-call score of the fitted dose curve at least 0.9, where 1 is the maximum; inactive means score below 0.9.

What was measured:
[1] = read-out: Signal transducer and activator of transcription 3 (Homo sapiens) (UniProt P40763); test: LTEA_HepaRG_STAT3: Life Technologies and Expression Analysis (LTEA) Assay for Signal transducer and activator of transcription (STAT3) using HepaRG (AID 2283529); conditions: mRNA level, 48 h; actives raise or lower the signal
In short: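 STAT3 transcript quantified by qRT-PCR against three housekeeping genes (ACTB, GAPDH, POLR2A), fitted both directions relative to DMSO. HepaRG cultures exposed 48 h to eight half-log concentrations, top 100 uM, 0.5% DMSO, serum-free induction medium.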

[2] = read-out: solute carrier (SLCO1B1), SLCO1B1 (gene 10599); test: LTEA_HepaRG_SLCO1B1: Life Technologies and Expression Analysis (LTEA) Assay for solute carrier (SLCO1B1) using HepaRG (AID 2283530); conditions: mRNA level, 48 h; actives raise or lower the signal
In short: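 Gain or loss of SLCO1B1 mRNA is fitted against the 0.5% DMSO vehicle in human HepaRG liver cells treated 48 h at up to 100 uM in half-log steps. Expression comes from qRT-PCR normalized to endogenous controls.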

[3] = read-out: sulfotransferase 2A1 (SULT2A1), SULT2A1 (gene 6822); test: LTEA_HepaRG_SULT2A1: Life Technologies and Expression Analysis (LTEA) Assay for sulfotransferase 2A1 (SULT2A1) using HepaRG (AID 2283531); conditions: mRNA level, 48 h; actives raise or lower the signal
In short: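 Cells were plated and cultured 48 h, switched to serum-free induction medium, then dosed in duplicate for 48 h (8 concentrations, max 100 uM). RNA was isolated and SULT2A1 expression measured by qRT-PCR; gain or loss of signal fitted relative to DMSO.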

[4] = read-out: Transforming Growth Factor (TGFA), TGFA (gene 7039); test: LTEA_HepaRG_TGFA: Life Technologies and Expression Analysis (LTEA) Assay for Transforming Growth Factor (TGFA) using HepaRG (AID 2283532); conditions: mRNA level, 48 h; actives raise or lower the signal
In short: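 TGFA transcript quantified by qRT-PCR (Fluidigm arrays) against three housekeeping genes, after 48 hours chemical treatment of HepaRG cells. Top concentration 100 uM with half-log dilutions, 8 points, duplicates, 0.5% DMSO.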

[5] = read-out: Transforming Growth Factor (TGFB1), TGFB1 (gene 7040); test: LTEA_HepaRG_TGFB1: Life Technologies and Expression Analysis (LTEA) Assay for Transforming Growth Factor (TGFB1) Transporter using HepaRG (AID 2283533); conditions: mRNA level, 48 h; actives raise or lower the signal
In short: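 Expression change of TGFB1 in human HepaRG cells is measured after a 48 h chemical exposure, up to 100 uM in 0.5% DMSO vehicle. Curves are fitted in both directions relative to the DMSO baseline.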

TIMP1, TIMP1 (gene 7076) = test: LTEA_HepaRG_TIMP1: Life Technologies and Expression Analysis (LTEA) Assay for TIMP1 using HepaRG (AID 2283534); conditions: mRNA level, 48 h; actives raise or lower the signal;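 further: TaqMan qRT-PCR signal normalized to ACTB GAPDH and POLR2A housekeeping genes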
In short: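 We dosed human liver HepaRG cultures for 48 hours with up to 100 uM test chemical and measured TIMP1 expression by qRT-PCR. Activity in either direction is fitted relative to the 0.5% DMSO vehicle.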

[6] = read-out: Tumor necrosis factor receptor 1 (TNFRSF1A), TNFRSF1A (gene 7132); test: LTEA_HepaRG_TNFRSF1A: Life Technologies and Expression Analysis (LTEA) Assay for Tumor necrosis factor receptor 1 (TNFRSF1A) using HepaRG (AID 2283535); conditions: mRNA level, 48 h; actives raise or lower the signal
In short: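 Expression of TNFRSF1A in human HepaRG liver cells was measured by qRT-PCR 48 h after chemical dosing (maximum 100 uM). Bidirectional curve fitting used 0.5% DMSO as baseline.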

[7] = read-out: Thyroid Hormone Responsive (THRSP), THRSP (gene 7069); test: LTEA_HepaRG_THRSP: Life Technologies and Expression Analysis (LTEA) Assay for Thyroid Hormone Responsive (THRSP) using HepaRG (AID 2283536); conditions: mRNA level, 48 h; actives raise or lower the signal
In short: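 THRSP transcript quantified by Fluidigm qRT-PCR against three housekeeping genes after 48 h chemical exposure of HepaRG cells in serum-free induction medium; eight-point half-log series, top 100 uM, 0.5% DMSO vehicle, duplicate wells.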

[8] = read-out: Cellular tumor antigen p53 (Homo sapiens) (UniProt P04637); test: LTEA_HepaRG_TP53: Life Technologies and Expression Analysis (LTEA) Assay for Tumor Protein P53 (TP53) using HepaRG (AID 2283537); conditions: mRNA level, 48 h; actives raise or lower the signal
In short: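 Differentiated HepaRG cells in serum-free induction medium exposed 48 h in duplicate to 8 half-log concentrations, top 100 uM, 0.5% DMSO. TP53 mRNA by TaqMan qRT-PCR (Fluidigm), normalized to ACTB, GAPDH, POLR2A; fitted bidirectionally versus DMSO.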

[9] = read-out: UDP glucuronosyltransferase (UGT1A1), UGT1A1 (gene 54658); test: LTEA_HepaRG_UGT1A1: Life Technologies and Expression Analysis (LTEA) Assay for UDP glucuronosyltransferase (UGT1A1) using HepaRG (AID 2283538); conditions: mRNA level, 48 h; actives raise or lower the signal
In short: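 Cells are plated, cultured 48 h, switched to serum-free induction medium, then dosed 48 h at eight concentrations (max 100 uM, 0.5% DMSO). RNA is isolated and UGT1A1 expression measured by qRT-PCR; changes versus DMSO are fitted in both directions.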

[10] = read-out: UDP glucuronosyltransferase (UGT1A6), UGT1A6 (gene 54578); test: LTEA_HepaRG_UGT1A6: Life Technologies and Expression Analysis (LTEA) Assay for UDP glucuronosyltransferase (UGT1A6) using HepaRG (AID 2283539); conditions: mRNA level, 48 h; actives raise or lower the signal
In short: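 Endpoint is UGT1A6 transcript induction or loss in a human liver cell line, quantified by TaqMan qRT-PCR 48 h after dosing. Concentrations ran from 100 uM downward in half-log steps in 0.5% DMSO; activity was fitted in both directions versus vehicle.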

[11] = read-out: X-box binding protein 1 (XBP1), XBP1 (gene 7494); test: LTEA_HepaRG_XBP1: Life Technologies and Expression Analysis (LTEA) Assay for X-box binding protein 1 (XBP1) using HepaRG (AID 2283540); conditions: mRNA level, 48 h; actives raise or lower the signal
In short: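 Human HepaRG monolayers receive test chemical for 48 h across an eight-point half-log series starting at 100 uM. XBP1 mRNA gain or loss is scored against DMSO by qRT-PCR.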

[12] = LTEA_HepaRG_LDH_cytotoxicity: Cytotoxicity Assessment in the Life Technologies and Expression Analysis (LTEA) Assay (AID 2283563; active means hit-call score of the fitted dose curve at least 0.9, where 1 is the maximum;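 on AC50: LDH activity released into spent culture medium as a marker of cell death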)
In short: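 Human HepaRG hepatic cells are treated with test chemicals for 48 h at up to 100 uM in 0.5% DMSO. Cytotoxicity is scored from medium LDH against the vehicle control.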

[13] = target: Cellular tumor antigen p53 (Homo sapiens) (UniProt P04637); test: TOX21_p53_BLA_p2_ratio: Tox21 HCT-116 p53 Agonism Beta-lactamase Assay, Ratio, Phase 2 (AID 2283592; active means hit-call score of the fitted dose curve at least 0.9, where 1 is the maximum)
In short: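 Cleaved-to-uncleaved substrate ratio (460 vs 530 nm) measured in HCT116 cells with an inducible beta-lactamase reporter linked to p53 activity. Compounds incubated 16 h at 37C before 2 h room-temperature CCF4-AM loading.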

[14] = TOX21_p53_BLA_p3_viability: Viability Assessment in the Tox21 HCT-116 p53 Agonism Beta-lactamase Assay, Phase 3 (AID 2283593; active means hit-call score of the fitted dose curve at least 0.9, where 1 is the maximum;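 further: cells exposed to compound for 16 h before reading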)
In short: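 Cellular ATP was quantified by CellTiter-Glo luminescence, read after 30 min at room temperature. Beforehand, HCT116 cells (4000/well) received compound 5 h post-seeding, 217-fold diluted from DMSO, then incubated 16 h at 37C.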

[15] = TOX21_p53_BLA_p4_viability: Viability Assessment in the Tox21 HCT-116 p53 Agonism Beta-lactamase Assay, Phase 4 (AID 2283597; active means hit-call score of the fitted dose curve at least 0.9, where 1 is the maximum;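 further: hits lower the luminescence signal meaning cytotoxicity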)
In short: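 Viability is taken as cellular ATP: after 16 h compound exposure of HCT116 cells and a 2 h room-temperature CCF4-AM substrate step, CellTiter-Glo reagent is added and luminescence is measured 30 min later.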

[16] = target: Cellular tumor antigen p53 (Homo sapiens) (UniProt P04637); test: TOX21_p53_BLA_p5_ratio: Tox21 HCT-116 p53 Agonism Beta-lactamase Assay, Ratio, Phase 5 (AID 2283599; active means hit-call score of the fitted dose curve at least 0.9, where 1 is the maximum)
In short: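 Beta-lactamase reporter ratio (blue 460 nm over green 530 nm, 405 nm excitation) after 2 h CCF4-AM loading, in HCT-116 cells exposed 16 h at 37 C to compounds pinned at 217-fold dilution. Increases relative to DMSO baseline scored.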

[17] = TOX21_p53_BLA_p2_viability: Viability Assessment in the Tox21 HCT-116 p53 Agonism Beta-lactamase Assay, Phase 2 (AID 2283591; active means hit-call score of the fitted dose curve at least 0.9, where 1 is the maximum;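 further: compound exposure lasted 16 h at 37 °C; actives lower the ATP signal meaning cytotoxicity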)
In short: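 Cytotoxicity readout: CellTiter-Glo ATP luminescence, 30 min at room temperature, after the beta-lactamase read. Cells were HCT116 exposed 16 h at 37C to compounds pin-transferred at 217-fold dilution from DMSO stocks.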

[18] = target: Cellular tumor antigen p53 (Homo sapiens) (UniProt P04637); test: TOX21_p53_BLA_p3_ratio: Tox21 HCT-116 p53 Agonism Beta-lactamase Assay, Ratio, Phase 3 (AID 2283596; active means hit-call score of the fitted dose curve at least 0.9, where 1 is the maximum)
In short: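 Cells were seeded at 4000/well, rested 5 h at 37C, then dosed with DMSO compound solutions (217-fold dilution) for 16 h. CCF4-AM substrate was loaded for 2 h at room temperature, and the 460/530 nm emission ratio was fitted for gain of signal versus DMSO.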

[19] = ATG_XTT_Cytotoxicity: Cytotoxicity Assessment in the Attagene TRANS-FACTORIAL HepG2 Assay (AID 2283584; active means hit-call score of the fitted dose curve at least 0.9, where 1 is the maximum)
In short: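 Transfect HepG2 with GAL4-UAS reporter units, dose compound, incubate 24 h, then measure viable cell number by XTT. Fit concentration response against DMSO baseline.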

Measured: AC50

Chain of Signal transducer and activator of transcription 3 (Homo sapiens) (P40763 whole entry, looked up): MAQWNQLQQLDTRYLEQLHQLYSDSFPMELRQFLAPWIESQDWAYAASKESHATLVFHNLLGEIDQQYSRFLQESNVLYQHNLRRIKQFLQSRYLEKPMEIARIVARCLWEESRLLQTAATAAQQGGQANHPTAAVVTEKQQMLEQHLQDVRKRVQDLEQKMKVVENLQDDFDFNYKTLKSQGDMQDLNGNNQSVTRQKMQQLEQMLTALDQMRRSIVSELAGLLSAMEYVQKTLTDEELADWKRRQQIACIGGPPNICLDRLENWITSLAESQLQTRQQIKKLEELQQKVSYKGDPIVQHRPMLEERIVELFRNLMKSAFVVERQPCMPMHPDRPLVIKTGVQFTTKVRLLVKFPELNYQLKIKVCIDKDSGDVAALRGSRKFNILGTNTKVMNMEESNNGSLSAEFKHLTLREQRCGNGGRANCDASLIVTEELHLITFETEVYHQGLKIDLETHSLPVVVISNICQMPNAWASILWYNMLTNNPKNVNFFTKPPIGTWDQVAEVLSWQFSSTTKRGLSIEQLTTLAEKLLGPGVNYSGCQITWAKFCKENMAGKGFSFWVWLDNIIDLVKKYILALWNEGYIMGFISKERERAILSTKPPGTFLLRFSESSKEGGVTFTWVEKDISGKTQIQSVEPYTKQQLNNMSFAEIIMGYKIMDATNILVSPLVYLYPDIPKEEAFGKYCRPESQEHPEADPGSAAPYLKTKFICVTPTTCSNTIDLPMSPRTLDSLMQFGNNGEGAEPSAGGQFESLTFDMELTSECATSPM
Chain of Cellular tumor antigen p53 (Homo sapiens) (P04637 whole entry, looked up): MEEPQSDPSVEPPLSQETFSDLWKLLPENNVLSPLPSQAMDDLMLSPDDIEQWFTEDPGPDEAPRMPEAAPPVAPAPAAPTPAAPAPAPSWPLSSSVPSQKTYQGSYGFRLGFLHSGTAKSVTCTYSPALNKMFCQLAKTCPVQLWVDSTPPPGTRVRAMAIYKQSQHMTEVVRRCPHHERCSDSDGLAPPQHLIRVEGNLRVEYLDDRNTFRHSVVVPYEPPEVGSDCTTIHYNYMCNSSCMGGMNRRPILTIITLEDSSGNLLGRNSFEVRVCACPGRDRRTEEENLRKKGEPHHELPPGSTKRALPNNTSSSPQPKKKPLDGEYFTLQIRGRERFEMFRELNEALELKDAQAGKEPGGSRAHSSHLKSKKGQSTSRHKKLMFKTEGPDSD

CC(C)c1ccc(C(=O)N=C(N)N)cc1S(C)(=O)=O
active: [4] 0.555 µM | [5] 0.403 µM | [6] 0.337 µM | [7] 37.2 µM | [8] 0.457 µM | [9] 10.2 µM | [11] 0.288 µM
inactive: [1] | [2] | [3] | TIMP1, TIMP1 (gene 7076) | [10] | [12] | [13] | [14] | [15] | [16]

COCCOC[C@H](CC1(C(=O)NC2CCC(C(=O)O)CC2)CCCC1)C(=O)Oc1ccc2c(c1)CCC2 (stereo not given in full)
inactive: [1] | [2] | [3] | [4] | [5] | TIMP1, TIMP1 (gene 7076) | [6] | [7] | [8] | [9] | [10] | [11] | [12] | [17] | [13] | [14] | [18] | [15] | [16]

COc1cc(S(=O)(=O)O)c(C)cc1N=Nc1c(O)ccc2cc(S(=O)(=O)O)ccc12
inactive: [1] | [2] | [3] | [4] | TIMP1, TIMP1 (gene 7076) | [6] | [7] | [8] | [9] | [10] | [11] | [19] | [13] | [18] | [15] | [16]

Cc1ccc(N(C)C)cc1
active: [9] 26.6 µM
inactive: [1] | [2] | [3] | [5] | TIMP1, TIMP1 (gene 7076) | [6] | [7] | [8] | [10] | [11] | [12] | [17] | [13] | [14] | [18] | [15] | [16]

Cc1c(C(=O)O)c(O)cc2c1C(=O)c1c(O)c([C@@H]3O[C@H](CO)[C@@H](O)[C@H](O)[C@H]3O)c(O)c(O)c1C2=O
inactive: [1] | [2] | [3] | [4] | TIMP1, TIMP1 (gene 7076) | [6] | [7] | [8] | [9] | [10] | [11] | [19] | [17] | [13] | [14] | [18] | [15] | [16]

CCCCOC(=O)CCCCCCCCC(=O)OCCCC
inactive: [1] | [2] | [3] | [4] | TIMP1, TIMP1 (gene 7076) | [6] | [7] | [8] | [9] | [10] | [11] | [12] | [13] | [14] | [15]

COc1ccc(S(=O)(=O)N2C(=O)[C@@](c3ccccc3OC)(N3C[C@H](O)C[C@H]3C(=O)N(C)C)c3cc(Cl)ccc32)c(OC)c1
active: [1] 50 µM | [2] 25.9 µM | [3] 50.7 µM | [4] 78.7 µM | [7] 19.5 µM | [8] 22.7 µM | [9] 34.8 µM | [10] 79 µM | [12] 79.5 µM | [17] 86.3 µM | [13] 74.9 µM | [15] 67.7 µM | [16] 75 µM
inactive: TIMP1, TIMP1 (gene 7076) | [6] | [11] | [18]
